# Values joined by “and” are separate entries in the source; they are usually repeats but may differ in a detail not shown here. Equal entries are not always repeated. Structures can show the parent of a compound that is named as a salt.
# Tested on: Neuro-2a
# Test: neurite formation score, plate-normalized to DMSO control mean 5.04 (score (0-8 scale)); higher = more or longer neurites
# Details: 1 µM
# Procedure: (§1)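 Neuro-2a mouse neuroblastoma cells in PLL-coated 96-well plates were pre-treated for 1 h in DMEM(+) with each kinase inhibitor at 1 µM, then switched to serum-free DMEM(-) with inhibitor to induce neurite outgrowth and fixed about 2-3 h later. Three blinded observers scored neurite formation from 0 (no neurites) to 8 (long neurites on almost all cells).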
row,Structure (SMILES),neurite formation score
1,O=C(Cc1ccc(-c2ccc(OCCN3CCOCC3)cc2)cn1)NCc1ccccc1 [KX2-391 dihydrochloride],0.692
2,O=C(Nc1cc(C(F)(F)F)cc(C(F)(F)F)c1)c1cc(Cl)ccc1O,2.8
3,Cc1cnc(Nc2ccc(N3CCN(C)CC3)cc2)nc1Nc1cccc(S(=O)(=O)NC(C)(C)C)c1,2.36
4,Cc1cc2c(F)c(Oc3ncnn4cc(OC[C@@H](C)O)c(C)c34)ccc2[nH]1,4.57
5,C#Cc1cccc(Nc2ncnc3cc(OCCOC)c(OCCOC)cc23)c1 [Erlotinib Hydrochloride],4.57
6,O=[N+]([O-])c1ccc(Nc2nc(N3CCOCC3)nc(N3CCOCC3)n2)cc1,4.21
7,Nc1ncnc2n[nH]c(Nc3ccc(F)cc3)c12,4.88
8,COc1ccccc1-c1cc(Nc2cccc(CS(N)(=O)=O)c2)ncn1,4.54
9,Nc1cc(N)c(N)cc1N [FAK Inhibitor 14],4.54
10,c1cc(-c2cnn3cc(-c4ccc(N5CCNCC5)cc4)cnc23)c2cccnc2c1,4.88
11,O=C(CCCCCCC(=O)Nc1ccc(I)cc1)NO [4-iodo-SAHA],5.21
12,N#C/C(=C\c1ccc(O)c(O)c1)C(=O)NCc1ccccc1,4.02
13,c1ccc2c(-c3cnn4cc(-c5ccc(N6CCNCC6)cc5)cnc34)ccnc2c1,5.14 and 4.47
14,Cc1c[nH]c(/C=C2\C(=O)Nc3ccccc32)c1CCC(=O)O,6.02
15,CCc1cncnc1N1CCN(Cc2nc3ccc(C(F)(F)F)cc3[nH]2)CC1,4.54
16,O=C(NC[C@H](O)CO)c1ccncc1Nc1ccc(I)cc1F,3.9
17,COc1cc2ncnc(Nc3cccc(Br)c3)c2cc1OC,4.14
18,"O=c1cc(-c2ccccc2)oc2c(O)c(O)ccc12 [7,8-Dihydroxyflavone]",4.21
19,CO[C@H]1C[C@@H]2CC[C@@H](C)[C@@](O)(O2)C(=O)C(=O)N2CCCC[C@H]2C(=O)O[C@H]([C@H](C)C[C@@H]2CC[C@@H](O)[C@H](OC)C2)CC(=O)[C@H](C)/C=C(\C)[C@@H](O)[C@@H](OC)C(=O)[C@H](C)C[C@H](C)/C=C/C=C/C=C/1C [Rapamycin (Sirolimus)],4.57
20,COc1ccc(-c2ccc3c(N4CCOC[C@@H]4C)nc(N4CCOC[C@@H]4C)nc3n2)cc1CO,4.57

row,Structure (SMILES),neurite formation score
1,Cn1cc(/C=C2\C(=O)Nc3cccnc32)c2ccccc21,4.54
2,C[C@H]1Oc2cc(cnc2N)-c2c(nn(C)c2C#N)CN(C)C(=O)c2ccc(F)cc21,4.21
3,O=C1NC(=O)C(c2ccccc2[N+](=O)[O-])=C1Nc1ccc(O)c(Cl)c1,3.9
4,CCOc1cc(N2CCC(O)CC2)ccc1Nc1ncc2c(n1)N(C)c1ccccc1C(=O)N2C,4.69
5,Cc1cc([C@@H](C)Nc2ccccc2C(=O)O)c2nc(N3CCOCC3)cc(=O)n2c1,4.57
6,N#CC[C@H](C1CCCC1)n1cc(-c2ncnc3[nH]ccc23)cn1,4.91
7,O=C(Nc1ccccc1C(=O)NC1CCCCNC1=O)c1cc2ccccc2s1 (stereo not drawn),3.54
8,Cc1cc(C(=O)NOCCO)c(Nc2ccc(I)cc2F)n(C)c1=O,3.96
9,Cc1cc(C)nc(NS(=O)(=O)c2ccc(NC(=S)NC(=O)COc3ccc(Br)cc3Cl)cc2)n1,3.9
10,CS(=O)(=O)N1CCN(Cc2cc3nc(-c4cccc5[nH]ncc45)nc(N4CCOCC4)c3s2)CC1,4.24
11,C[C@]1(O)C[C@@H](c2nc(-c3ccc4ccc(-c5ccccc5)nc4c3)c3c(N)nccn32)C1 [Linsitinib],4.9
12,O=C1C(c2c(O)[nH]c3ccccc23)=Nc2ccccc21 [Indirubin],4.88
13,C=CC(=O)Nc1cccc(Nc2nc(Nc3ccc(NC4CN(CCF)C4)cc3OC)ncc2C(F)(F)F)c1,4.88
14,C=CC(=O)N1CCC[C@@H](n2nc(-c3ccc(Oc4ccccc4)cc3)c3c(N)ncnc32)C1,3.24
15,C=CC(=O)Nc1cc2c(Nc3ccc(F)c(Cl)c3)ncnc2cc1OCCCN1CCOCC1 [Canertinib (CI-1033)],4.57
16,FC(F)(F)c1ccc(/C=C/c2nc(COc3ccc(CCCCn4ccnn4)cc3)co2)cc1 [Mubritinib (TAK 165)],4.47
17,"CCCS(=O)(=O)Nc1ccc(F)c(C(=O)c2c[nH]c3ncc(-c4ccc(Cl)cc4)cc23)c1F [Vemurafenib (PLX4032, RG7204)]",3.91
18,O=C(c1ccc(/C=C/c2n[nH]c3ccccc23)cc1)N1CCNCC1,6.02
19,COCCOc1ccc2c(c1)ncn2-c1ccc2cccc(N3CCC(N)CC3)c2n1,4.88

# Tested on: Neuro-2a
# Test: as above
# Details: 0.1 µM
# Procedure: as §1, with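 “at 0.1” for “at 1”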
row,Structure (SMILES),neurite formation score
1,O=C(Cc1ccc(-c2ccc(OCCN3CCOCC3)cc2)cn1)NCc1ccccc1 [KX2-391 dihydrochloride],0.584
2,O=C(Nc1cc(C(F)(F)F)cc(C(F)(F)F)c1)c1cc(Cl)ccc1O,4.76
3,Cc1cnc(Nc2ccc(N3CCN(C)CC3)cc2)nc1Nc1cccc(S(=O)(=O)NC(C)(C)C)c1,2.58
4,Cc1cc2c(F)c(Oc3ncnn4cc(OC[C@@H](C)O)c(C)c34)ccc2[nH]1,4.38
5,C#Cc1cccc(Nc2ncnc3cc(OCCOC)c(OCCOC)cc23)c1 [Erlotinib Hydrochloride],5.21
6,O=[N+]([O-])c1ccc(Nc2nc(N3CCOCC3)nc(N3CCOCC3)n2)cc1,5.08
7,Nc1ncnc2n[nH]c(Nc3ccc(F)cc3)c12,5.08
8,COc1ccccc1-c1cc(Nc2cccc(CS(N)(=O)=O)c2)ncn1,4.42
9,Nc1cc(N)c(N)cc1N [FAK Inhibitor 14],4.08
10,c1cc(-c2cnn3cc(-c4ccc(N5CCNCC5)cc4)cnc23)c2cccnc2c1,4.75
11,O=C(CCCCCCC(=O)Nc1ccc(I)cc1)NO [4-iodo-SAHA],4.42
12,N#C/C(=C\c1ccc(O)c(O)c1)C(=O)NCc1ccccc1,4.58
13,c1ccc2c(-c3cnn4cc(-c5ccc(N6CCNCC6)cc5)cnc34)ccnc2c1,2.42 and 4.42
14,Cc1c[nH]c(/C=C2\C(=O)Nc3ccccc32)c1CCC(=O)O,5.92
15,CCc1cncnc1N1CCN(Cc2nc3ccc(C(F)(F)F)cc3[nH]2)CC1,4.42
16,O=C(NC[C@H](O)CO)c1ccncc1Nc1ccc(I)cc1F,5.54
17,COc1cc2ncnc(Nc3cccc(Br)c3)c2cc1OC,5.09
18,"O=c1cc(-c2ccccc2)oc2c(O)c(O)ccc12 [7,8-Dihydroxyflavone]",5.08
19,CO[C@H]1C[C@@H]2CC[C@@H](C)[C@@](O)(O2)C(=O)C(=O)N2CCCC[C@H]2C(=O)O[C@H]([C@H](C)C[C@@H]2CC[C@@H](O)[C@H](OC)C2)CC(=O)[C@H](C)/C=C(\C)[C@@H](O)[C@@H](OC)C(=O)[C@H](C)C[C@H](C)/C=C/C=C/C=C/1C [Rapamycin (Sirolimus)],5.54
20,COc1ccc(-c2ccc3c(N4CCOC[C@@H]4C)nc(N4CCOC[C@@H]4C)nc3n2)cc1CO,3.21

row,Structure (SMILES),neurite formation score
1,Cn1cc(/C=C2\C(=O)Nc3cccnc32)c2ccccc21,4.08
2,C[C@H]1Oc2cc(cnc2N)-c2c(nn(C)c2C#N)CN(C)C(=O)c2ccc(F)cc21,5.08
3,O=C1NC(=O)C(c2ccccc2[N+](=O)[O-])=C1Nc1ccc(O)c(Cl)c1,5.21
4,CCOc1cc(N2CCC(O)CC2)ccc1Nc1ncc2c(n1)N(C)c1ccccc1C(=O)N2C,4.92
5,Cc1cc([C@@H](C)Nc2ccccc2C(=O)O)c2nc(N3CCOCC3)cc(=O)n2c1,4.54
6,N#CC[C@H](C1CCCC1)n1cc(-c2ncnc3[nH]ccc23)cn1,5.04
7,O=C(Nc1ccccc1C(=O)NC1CCCCNC1=O)c1cc2ccccc2s1 (stereo not drawn),3.75
8,Cc1cc(C(=O)NOCCO)c(Nc2ccc(I)cc2F)n(C)c1=O,3.92
9,Cc1cc(C)nc(NS(=O)(=O)c2ccc(NC(=S)NC(=O)COc3ccc(Br)cc3Cl)cc2)n1,3.88
10,CS(=O)(=O)N1CCN(Cc2cc3nc(-c4cccc5[nH]ncc45)nc(N4CCOCC4)c3s2)CC1,5.21
11,C[C@]1(O)C[C@@H](c2nc(-c3ccc4ccc(-c5ccccc5)nc4c3)c3c(N)nccn32)C1 [Linsitinib],4.54
12,O=C1C(c2c(O)[nH]c3ccccc23)=Nc2ccccc21 [Indirubin],4.42
13,C=CC(=O)Nc1cccc(Nc2nc(Nc3ccc(NC4CN(CCF)C4)cc3OC)ncc2C(F)(F)F)c1,4.08
14,C=CC(=O)N1CCC[C@@H](n2nc(-c3ccc(Oc4ccccc4)cc3)c3c(N)ncnc32)C1,4.38
15,C=CC(=O)Nc1cc2c(Nc3ccc(F)c(Cl)c3)ncnc2cc1OCCCN1CCOCC1 [Canertinib (CI-1033)],4.71
16,FC(F)(F)c1ccc(/C=C/c2nc(COc3ccc(CCCCn4ccnn4)cc3)co2)cc1 [Mubritinib (TAK 165)],4.76
17,"CCCS(=O)(=O)Nc1ccc(F)c(C(=O)c2c[nH]c3ncc(-c4ccc(Cl)cc4)cc23)c1F [Vemurafenib (PLX4032, RG7204)]",4.04
18,O=C(c1ccc(/C=C/c2n[nH]c3ccccc23)cc1)N1CCNCC1,1.92
19,COCCOc1ccc2c(c1)ncn2-c1ccc2cccc(N3CCC(N)CC3)c2n1,5.08

# Reference: the supplement of paper PMC8047044
